Source: PubChem (several laboratories)
Mtb hypoxia inh: Mtb hypoxia fluorescent reporter inhibition | M. tuberculosis hypoxia-regulated fluorescent reporter, fluorescence | fluorescence inhibition, % (concentration not given with the values) | 0.1% of 300,000 active; in the data active = fluorescence inhibition mostly above about 23%, no sharp cut-off; inactive = mostly below about 17%
RecA intein inh: Mtb RecA intein splicing inhibition | P9WHJ3 | cell-free RecA intein splicing, fluorescence | inhibition, % (test concentration not listed) | 0.75% of 290,000 active; in the data active = inhibition above about 30%
Target sequence (P9WHJ3 whole entry, looked up): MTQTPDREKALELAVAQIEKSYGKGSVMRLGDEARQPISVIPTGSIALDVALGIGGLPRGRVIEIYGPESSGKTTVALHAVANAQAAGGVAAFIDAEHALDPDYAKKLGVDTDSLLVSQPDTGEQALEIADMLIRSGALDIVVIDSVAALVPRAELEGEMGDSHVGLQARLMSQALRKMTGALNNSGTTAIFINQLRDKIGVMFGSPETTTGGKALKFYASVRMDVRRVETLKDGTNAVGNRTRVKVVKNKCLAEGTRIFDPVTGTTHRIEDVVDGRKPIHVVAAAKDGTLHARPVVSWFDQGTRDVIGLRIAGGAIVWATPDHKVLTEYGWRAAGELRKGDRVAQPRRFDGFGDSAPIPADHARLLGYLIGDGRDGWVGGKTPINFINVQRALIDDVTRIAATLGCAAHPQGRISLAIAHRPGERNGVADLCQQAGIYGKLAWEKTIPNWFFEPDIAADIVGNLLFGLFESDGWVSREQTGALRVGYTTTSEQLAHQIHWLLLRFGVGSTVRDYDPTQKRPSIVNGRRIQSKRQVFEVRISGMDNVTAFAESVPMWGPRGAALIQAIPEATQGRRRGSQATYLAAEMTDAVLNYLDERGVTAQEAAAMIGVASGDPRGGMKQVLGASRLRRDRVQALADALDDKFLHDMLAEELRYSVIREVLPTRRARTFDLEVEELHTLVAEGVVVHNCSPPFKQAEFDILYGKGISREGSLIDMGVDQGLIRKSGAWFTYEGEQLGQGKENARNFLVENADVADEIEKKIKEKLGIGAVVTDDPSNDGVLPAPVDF
Rv3671c inh: Rv3671c (M. tuberculosis) protease inhibition | P9WHR9 | inhibition, % at 5.96 µM | 0.048% of 320,000 active | AID 2606;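 also: extracellular domain of Rv3671c used as enzyme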
FadD28 FP inh: inhibitors of Mycobacterium tuberculosis FadD28 bisubstrate binding. FadD28 bisubstrate probe binding, fluorescence polarization. 0.22% of 360,000 active. inhibition, % at 12.5 µM; in the data active = inhibition above about 8.5%, passing the limit was not always enough
UGM FP inh: Mtb UDP-galactopyranose mutase inhibition. AID 504406. P9WIQ1. inhibition, % at 10 µM. purified UGM, fluorescence polarization probe displacement. 0.06% of 320,000 active; in the data active = inhibition above about 10%, passing the limit was not always enough
GFP chromo cs: counter-screen GFP chromophore formation inhibition; EC50, µM; shares compounds with RecA intein inh; 83% of 2,100 active; AID 434968; cell-free GFP chromophore formation, fluorescence; call rule not given here
Rv3671c cf: confirmation of M. tuberculosis Rv3671c protease inhibitors; 40% of 140 active; shares compounds with Rv3671c inh; inhibition, % at 5.96 µM
DNA intercal FP: counter-screen: DNA intercalators; shares compounds with UGM FP inh; acridine orange-DNA binding, fluorescence polarization; AC50, µM; 60% of 35 active;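 active = fitted AC50 no greater than ten times the top concentration tested, cut at about 17 µM in these data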
Of the large screens only hits and unclear results are named; the others gave an inactive call (follow-up assays come after a bar, where shown). An excerpt weighted towards active compounds, which were near 0.92% of everything screened. Rule as the data show it, unless noted: active = inhibition above about 38%; inactive = the rest.

O=C(O)c1cccc(NC2=C(Cl)C(=O)c3ccccc3C2=O)c1	none (no result: RecA intein inh, Rv3671c inh, UGM FP inh)
COc1ccc(C=N/N=C2/NC(=O)C(CC(=O)O)S2)cc1OS(=O)(=O)c1ccccc1 (stereo not given)	none (no result: RecA intein inh, Rv3671c inh, FadD28 FP inh, UGM FP inh)
COc1ccc2noc3c2c1C(=O)c1ccccc1-3	RecA intein inh 60, UGM FP inh 84 (no result: Mtb hypoxia inh) | GFP chromo cs 10 | DNA intercal FP 3.1
Cc1cc(C)c(C=C2C(=O)Nc3ccccc32)[nH]1	none (no result: RecA intein inh, Rv3671c inh, FadD28 FP inh, UGM FP inh)
Cc1nnc(NC(=O)CSc2ccc(-c3cccnc3)nn2)s1	none
Cc1nc2ccccc2c2c1C(=O)N(CCC1=CCCCC1)C2=O	none (no result: Rv3671c inh, FadD28 FP inh, UGM FP inh)
Cc1ccc(C)c(C(=O)COC(=O)c2cccc(N3C(=O)c4c(C)nc5ccccc5c4C3=O)c2)c1	none
N#CCN(CC#N)C(=O)C1c2ccccc2Oc2ccccc21	Rv3671c inh 104 (no result: Mtb hypoxia inh) | Rv3671c cf inactive
O=C(O)c1cc(O)c2c(c1)[C@@H]([C@H]1c3cc(C(=O)O)cc(O)c3C(=O)c3c(O[C@@H]4O[C@H](CO)[C@@H](O)[C@H](O)[C@H]4O)cccc31)c1cccc(O[C@@H]3O[C@H](CO)[C@@H](O)[C@H](O)[C@H]3O)c1C2=O	Rv3671c inh 71 (no result: Mtb hypoxia inh, RecA intein inh, FadD28 FP inh) | Rv3671c cf inactive
Cc1noc(C(=O)Nc2ccc(Cl)cc2)c1Cl	none (no result: Mtb hypoxia inh, FadD28 FP inh)
COc1ccc2c(c1)OCC1C2N2C(=O)CN(Cc3ccc(Cl)cc3)C(=O)[C@@]2(C)C1c1ccccc1 (stereo not given in full)	none (no result: RecA intein inh, Rv3671c inh, FadD28 FP inh, UGM FP inh)
COCCCNc1c2c3c(cccc3[nH]c1=O)C(=O)c1ccccc1-2	Rv3671c inh 137, FadD28 FP inh 58, UGM FP inh 102 (no result: RecA intein inh) | Rv3671c cf 145
Cc1cc(OC(=O)c2ccco2)c2c3c(c(=O)oc2c1)CCCC3	Rv3671c inh 60 (no result: Mtb hypoxia inh) | Rv3671c cf 73
CCCn1nc([N+](=O)[O-])c(C(C#N)c2nc3ccccc3s2)c(Cl)c1=O (stereo not given)	RecA intein inh 81, Rv3671c inh 40, FadD28 FP inh 26 | GFP chromo cs 6.1 | Rv3671c cf inactive
O=C(NN=Cc1c(F)cccc1Cl)c1cc(C2CC2)[nH]n1	none (no result: RecA intein inh, Rv3671c inh, FadD28 FP inh, UGM FP inh)
C=CCn1cc(/C=N/Nc2nc3ccccc3[nH]2)c2ccccc21	Rv3671c inh 40 (no result: Mtb hypoxia inh) | Rv3671c cf 68
CC(=O)OCC1=CC2OC(=O)C3=COC(OC4OC(CO)C(O)C(O)C4O)C1C32 (stereo not given)	none (no result: RecA intein inh, Rv3671c inh, FadD28 FP inh, UGM FP inh)
Cc1noc(C(=O)Nc2ccc(F)c(Cl)c2)c1Cl	Rv3671c inh 61 | Rv3671c cf inactive
Cc1onc(-c2ccccc2)c1-c1nc2ccccc2c(=O)o1	RecA intein inh 32, Rv3671c inh 49 | GFP chromo cs 2.3 | Rv3671c cf 62
c1ccc(CCN2CN=C(Nc3nc4ccccc4s3)NC2)cc1	Rv3671c inh 78 | Rv3671c cf inactive
CC(=O)Nc1cccc(Oc2ncnc3scc(-c4ccccc4)c23)c1	none
CCOC(=O)c1[nH]cnc1C(=O)NC(C)c1ccccc1 (stereo not given)	none (no result: RecA intein inh, Rv3671c inh, FadD28 FP inh, UGM FP inh)
O=C(NCc1cccs1)c1cccc(Nc2nc3ccc(Br)cc3[nH]2)c1	Rv3671c inh 43 | Rv3671c cf 37
COC(=O)c1ccccc1-c1c2ccc(=N)cc-2oc2cc(N)ccc12	Rv3671c inh 166, FadD28 FP inh 129, UGM FP inh 138 (no result: Mtb hypoxia inh, RecA intein inh) | Rv3671c cf 164
COc1ccc(C(=O)N/N=C/c2cc3ccccc3[nH]c2=S)cc1	Rv3671c inh 44 (no result: Mtb hypoxia inh) | Rv3671c cf 45
O=C(CC(=O)N/N=C/c1c(F)cccc1Cl)NCc1ccccc1	none (no result: Mtb hypoxia inh, FadD28 FP inh)
COc1ccc2nc3cc(Cl)ccc3c(Nc3cc(C(C)C)c(O)cc3C)c2c1	RecA intein inh 73, Rv3671c inh 40 | GFP chromo cs 0.75 | Rv3671c cf 46
CCOc1cc(C=NN2C(=O)NC3(CCCCC3)C2=O)cc(Br)c1O	none (no result: RecA intein inh, Rv3671c inh, FadD28 FP inh, UGM FP inh)
O=c1cc[nH]c2c1ccc1c(=O)cc[nH]c12	Rv3671c inh 50 | Rv3671c cf inactive
Cc1[nH]n(-c2ccccc2)c(=O)c1N=Nc1ccc(Cl)cc1	none
CCN(CC)c1ccc2nc3ccccc3[n+](CC)c2c1	none (no result: Mtb hypoxia inh, RecA intein inh)
CCN(c1ccccc1)S(=O)(=O)c1ccc(N2CCN(c3ccc(OC)cc3)CC2)nc1	Rv3671c inh 102 (no result: RecA intein inh) | Rv3671c cf inactive
